Results reported in the supplement of paper PMC10849652.
About 8,800 targets were measured; listed, in parts, are those with a hit and a random draw of the rest. About 0.5% of all pairs of compound and target were hits. Unmarked numbers belong to inactive results.

UniProt Q96N67, sequence (Q96N67 whole entry, looked up): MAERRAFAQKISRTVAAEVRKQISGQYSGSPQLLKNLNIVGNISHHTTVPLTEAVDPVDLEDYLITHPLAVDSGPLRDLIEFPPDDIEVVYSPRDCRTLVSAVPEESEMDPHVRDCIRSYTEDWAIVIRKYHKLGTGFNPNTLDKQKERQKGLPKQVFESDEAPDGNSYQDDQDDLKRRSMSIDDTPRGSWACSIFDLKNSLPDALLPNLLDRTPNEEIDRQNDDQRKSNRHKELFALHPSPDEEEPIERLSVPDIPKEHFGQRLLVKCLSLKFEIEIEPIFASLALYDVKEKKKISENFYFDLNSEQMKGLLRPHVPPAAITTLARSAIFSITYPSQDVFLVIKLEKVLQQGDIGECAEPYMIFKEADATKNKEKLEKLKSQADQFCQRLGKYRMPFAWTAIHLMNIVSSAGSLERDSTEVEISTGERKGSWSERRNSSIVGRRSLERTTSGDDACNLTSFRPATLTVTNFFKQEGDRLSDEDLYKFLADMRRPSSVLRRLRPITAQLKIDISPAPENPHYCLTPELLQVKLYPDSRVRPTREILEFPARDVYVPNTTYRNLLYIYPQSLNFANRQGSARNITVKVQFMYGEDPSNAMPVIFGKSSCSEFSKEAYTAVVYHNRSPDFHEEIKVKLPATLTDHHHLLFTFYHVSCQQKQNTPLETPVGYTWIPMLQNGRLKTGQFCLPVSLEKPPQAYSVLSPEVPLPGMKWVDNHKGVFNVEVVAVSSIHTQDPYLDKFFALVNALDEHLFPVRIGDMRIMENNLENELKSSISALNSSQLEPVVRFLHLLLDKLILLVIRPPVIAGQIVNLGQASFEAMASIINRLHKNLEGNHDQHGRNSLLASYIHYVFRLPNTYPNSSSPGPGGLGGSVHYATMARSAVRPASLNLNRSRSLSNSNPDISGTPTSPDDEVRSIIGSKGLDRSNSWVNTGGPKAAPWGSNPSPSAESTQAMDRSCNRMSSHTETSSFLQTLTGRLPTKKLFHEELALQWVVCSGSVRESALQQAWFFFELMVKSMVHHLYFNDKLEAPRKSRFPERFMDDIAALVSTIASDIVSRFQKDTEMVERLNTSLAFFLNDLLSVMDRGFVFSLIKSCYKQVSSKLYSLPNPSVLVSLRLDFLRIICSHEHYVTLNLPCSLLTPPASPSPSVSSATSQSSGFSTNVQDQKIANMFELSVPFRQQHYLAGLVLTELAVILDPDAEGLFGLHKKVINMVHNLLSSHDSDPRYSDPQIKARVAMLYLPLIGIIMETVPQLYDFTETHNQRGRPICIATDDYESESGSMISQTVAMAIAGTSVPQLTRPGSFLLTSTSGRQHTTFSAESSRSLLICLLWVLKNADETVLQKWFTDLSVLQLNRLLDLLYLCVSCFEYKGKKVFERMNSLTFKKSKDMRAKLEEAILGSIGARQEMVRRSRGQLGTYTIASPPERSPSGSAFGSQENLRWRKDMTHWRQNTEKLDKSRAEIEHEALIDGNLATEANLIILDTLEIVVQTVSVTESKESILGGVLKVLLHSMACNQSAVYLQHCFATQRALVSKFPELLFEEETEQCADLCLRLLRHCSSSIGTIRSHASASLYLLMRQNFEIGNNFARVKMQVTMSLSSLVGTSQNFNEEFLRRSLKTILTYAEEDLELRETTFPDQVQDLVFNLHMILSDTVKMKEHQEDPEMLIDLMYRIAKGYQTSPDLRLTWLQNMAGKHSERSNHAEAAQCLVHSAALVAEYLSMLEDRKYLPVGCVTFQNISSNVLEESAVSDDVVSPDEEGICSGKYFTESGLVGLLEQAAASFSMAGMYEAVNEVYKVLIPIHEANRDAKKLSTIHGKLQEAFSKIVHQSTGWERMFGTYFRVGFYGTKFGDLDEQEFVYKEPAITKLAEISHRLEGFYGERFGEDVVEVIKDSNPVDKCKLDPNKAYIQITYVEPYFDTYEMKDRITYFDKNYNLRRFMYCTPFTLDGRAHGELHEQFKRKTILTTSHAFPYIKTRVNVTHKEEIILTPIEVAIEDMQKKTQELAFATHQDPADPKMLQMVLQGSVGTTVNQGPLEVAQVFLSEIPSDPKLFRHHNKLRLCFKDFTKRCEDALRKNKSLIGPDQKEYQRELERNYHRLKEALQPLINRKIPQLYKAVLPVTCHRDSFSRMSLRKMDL
UniProt Q96JB2, sequence (Q96JB2 whole entry, looked up): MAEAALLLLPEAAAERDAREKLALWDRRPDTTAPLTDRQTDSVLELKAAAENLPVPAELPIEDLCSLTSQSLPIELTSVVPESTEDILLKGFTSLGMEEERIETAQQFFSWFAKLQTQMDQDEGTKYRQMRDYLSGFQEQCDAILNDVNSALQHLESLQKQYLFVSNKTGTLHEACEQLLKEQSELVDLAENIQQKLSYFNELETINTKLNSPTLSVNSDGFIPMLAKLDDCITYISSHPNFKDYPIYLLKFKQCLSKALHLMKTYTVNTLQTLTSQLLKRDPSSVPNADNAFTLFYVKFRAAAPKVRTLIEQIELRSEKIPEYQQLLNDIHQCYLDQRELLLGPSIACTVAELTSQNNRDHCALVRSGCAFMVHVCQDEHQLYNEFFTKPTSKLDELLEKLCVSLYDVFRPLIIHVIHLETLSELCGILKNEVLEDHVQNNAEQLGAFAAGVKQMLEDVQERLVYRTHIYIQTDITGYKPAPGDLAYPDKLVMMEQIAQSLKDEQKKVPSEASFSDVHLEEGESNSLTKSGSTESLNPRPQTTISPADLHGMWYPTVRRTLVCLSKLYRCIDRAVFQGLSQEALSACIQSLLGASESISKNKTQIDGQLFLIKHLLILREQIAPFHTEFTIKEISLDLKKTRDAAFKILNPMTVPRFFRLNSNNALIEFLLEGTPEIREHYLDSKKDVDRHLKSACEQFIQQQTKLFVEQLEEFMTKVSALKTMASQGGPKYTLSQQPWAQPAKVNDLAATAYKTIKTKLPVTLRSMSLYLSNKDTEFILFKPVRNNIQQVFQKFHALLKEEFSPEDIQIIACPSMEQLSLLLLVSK
UniProt O95628, sequence (O95628 whole entry, looked up): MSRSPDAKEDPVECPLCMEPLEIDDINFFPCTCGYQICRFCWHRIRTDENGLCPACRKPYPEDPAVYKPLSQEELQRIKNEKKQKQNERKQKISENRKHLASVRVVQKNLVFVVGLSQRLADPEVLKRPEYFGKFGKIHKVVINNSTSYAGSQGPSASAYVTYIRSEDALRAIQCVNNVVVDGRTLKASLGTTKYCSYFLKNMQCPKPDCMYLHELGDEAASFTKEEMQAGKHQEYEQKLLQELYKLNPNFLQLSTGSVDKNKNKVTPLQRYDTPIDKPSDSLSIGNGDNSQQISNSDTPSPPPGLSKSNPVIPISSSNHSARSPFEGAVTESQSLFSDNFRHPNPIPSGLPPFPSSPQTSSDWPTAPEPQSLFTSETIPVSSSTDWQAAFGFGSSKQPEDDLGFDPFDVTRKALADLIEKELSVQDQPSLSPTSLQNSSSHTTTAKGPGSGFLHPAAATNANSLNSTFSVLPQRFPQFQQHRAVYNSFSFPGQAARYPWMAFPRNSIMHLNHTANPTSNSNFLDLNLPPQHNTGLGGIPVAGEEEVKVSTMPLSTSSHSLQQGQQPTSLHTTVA
UniProt Q8TB03, sequence (Q8TB03 whole entry, looked up): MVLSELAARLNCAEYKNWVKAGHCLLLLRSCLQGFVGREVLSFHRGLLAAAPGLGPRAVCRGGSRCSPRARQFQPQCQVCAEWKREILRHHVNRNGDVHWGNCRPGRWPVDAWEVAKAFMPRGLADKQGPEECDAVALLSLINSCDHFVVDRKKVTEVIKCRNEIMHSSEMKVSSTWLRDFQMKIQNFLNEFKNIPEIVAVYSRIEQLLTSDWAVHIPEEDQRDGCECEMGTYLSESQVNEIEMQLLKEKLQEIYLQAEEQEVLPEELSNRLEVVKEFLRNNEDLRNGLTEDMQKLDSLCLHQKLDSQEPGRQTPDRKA
UniProt Q9NRF8, sequence (Q9NRF8 whole entry, looked up): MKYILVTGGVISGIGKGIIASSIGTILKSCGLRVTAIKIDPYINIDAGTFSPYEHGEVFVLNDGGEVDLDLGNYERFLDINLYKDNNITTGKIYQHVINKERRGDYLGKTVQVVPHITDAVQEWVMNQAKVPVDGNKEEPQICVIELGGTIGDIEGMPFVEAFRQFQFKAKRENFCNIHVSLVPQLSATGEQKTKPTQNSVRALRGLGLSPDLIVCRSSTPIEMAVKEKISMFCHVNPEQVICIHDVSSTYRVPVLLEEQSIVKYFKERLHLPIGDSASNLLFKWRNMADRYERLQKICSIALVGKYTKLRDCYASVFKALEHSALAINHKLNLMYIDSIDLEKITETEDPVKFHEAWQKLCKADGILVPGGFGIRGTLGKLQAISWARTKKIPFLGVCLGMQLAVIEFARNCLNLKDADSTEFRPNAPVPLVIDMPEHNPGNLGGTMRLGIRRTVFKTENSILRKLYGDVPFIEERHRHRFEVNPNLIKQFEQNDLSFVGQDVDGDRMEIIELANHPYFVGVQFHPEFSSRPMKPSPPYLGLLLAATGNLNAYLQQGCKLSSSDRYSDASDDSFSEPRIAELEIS
UniProt O76075, sequence (O76075 whole entry, looked up): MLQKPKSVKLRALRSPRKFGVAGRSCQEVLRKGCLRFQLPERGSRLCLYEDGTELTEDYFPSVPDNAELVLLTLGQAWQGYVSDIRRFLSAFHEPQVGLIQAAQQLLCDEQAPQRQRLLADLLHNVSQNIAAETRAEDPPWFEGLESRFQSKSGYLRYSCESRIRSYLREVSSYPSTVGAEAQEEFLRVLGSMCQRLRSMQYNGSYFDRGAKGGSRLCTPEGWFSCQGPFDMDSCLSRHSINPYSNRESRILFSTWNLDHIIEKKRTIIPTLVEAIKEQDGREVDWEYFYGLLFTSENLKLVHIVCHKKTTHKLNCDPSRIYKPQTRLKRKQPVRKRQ
UniProt Q99828, sequence (Q99828 whole entry, looked up): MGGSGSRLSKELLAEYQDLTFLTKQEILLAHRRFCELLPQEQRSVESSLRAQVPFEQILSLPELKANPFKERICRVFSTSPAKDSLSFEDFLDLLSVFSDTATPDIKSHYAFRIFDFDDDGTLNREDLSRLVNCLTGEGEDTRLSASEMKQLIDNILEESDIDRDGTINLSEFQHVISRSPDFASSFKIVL

These targets were tested with CC1=C2C(=CC=C1)N=C(N(C2=O)C3=CC=CC=C3C)CN4C=NC5=C(N=CN=C54)N (assay: log2 fold change, soluble protein after heating vs DMSO (PISA); higher = thermal stabilisation; K562 lysate, 10 uM; active = over 0.2 and 3.5 SD of the protein, either way, in both replicates (recomputed)).
Summary of the method: (§1)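 A 30 min treatment with 10 μM compound was applied to crude K562 extract at 1 mg/mL protein in PBS pH 7.4 with 1 mM MgCl2. Heating for 3 min spanned 48°C-58°C, after which aliquots were pooled, adjusted to 0.5% NP-40 at 4°C and spun at 21,000xg for 90 min. TMTpro 16plex LC-MS/MS of the supernatant, with channel sums equalised, gave values recorded as log-two fold change in thermal stability against solvent controls, from duplicates.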
Work on CLPB isoform 2 (UniProt Q9H078) yielded a log2 fold change of 0. CMSS1 (UniProt Q9BQ75) gave a log2 fold change of -0.017. CTPS2 (UniProt Q9NRF8) showed a log2 fold change of -0.008. With COG2 (UniProt Q14746) the log2 fold change was 0.054. Work on COTL1 (UniProt Q14019) yielded a log2 fold change of 0.01. In the case of CNOT2 (UniProt Q9NZN8), the log2 fold change was -0.019. In the case of COG5 isoform 2 (UniProt Q9UP83), the log2 fold change was -0.042. Target DLG3 isoform 2 (UniProt Q92796) has a log2 fold change of -0.085. For COG3 (UniProt Q96JB2), the log2 fold change was 0.016. Work on DHRS3 (UniProt O75911) yielded a log2 fold change of -0.091. DENND6A (UniProt Q8IWF6) gave a log2 fold change of -0.026. In the case of DHCR7 (UniProt Q9UBM7), the log2 fold change was -0.031. In the case of CKAP5 (UniProt Q14008), the log2 fold change was 0.01. With DFFB (UniProt O76075) the log2 fold change was 0.061. CNOT4 isoform 9 (UniProt O95628) gave a log2 fold change of -0.014. DOCK8 (UniProt Q8NF50) was tested, and the log2 fold change was 0.013. CIB1 (UniProt Q99828) gave a log2 fold change of -0.039. In the case of DAZAP1 (UniProt Q96EP5), the log2 fold change was 0.005. For CSPP1 (UniProt Q1MSJ5), the log2 fold change was 0.051. Work on DENND1B (UniProt Q6P3S1) yielded a log2 fold change of -0.062. In the case of DGCR8 (UniProt Q8WYQ5), the log2 fold change was 0.004. In the case of CKM (UniProt P06732), the log2 fold change was -0.109. Target CSNK2B (UniProt P67870) has a log2 fold change of -0.068. In the case of CLASP2 (UniProt O75122), the log2 fold change was -0.105. CTNNBL1 (UniProt Q8WYA6) showed a log2 fold change of 0.004. CSTF2 (UniProt P33240) showed a log2 fold change of 0.055. Target CHEK1 (UniProt O14757) has a log2 fold change of 0.006. For DOCK7 (UniProt Q96N67), the log2 fold change was -0.017. COX20 isoform 2 (UniProt Q5RI15) gave a log2 fold change of -0.092. In the case of CYP51A1 (UniProt Q16850), the log2 fold change was -0.058. CNOT6L (UniProt Q96LI5) was tested, and the log2 fold change was -0.013. With CXorf38 (UniProt Q8TB03) the log2 fold change was -0.021. CSNK1E (UniProt P49674) was tested, and the log2 fold change was -0.031. Work on COG7 (UniProt P83436) yielded a log2 fold change of 0.01.

Each target was assayed with Cc1sc2c(c1C)C(c1ccc(Cl)cc1)=N[C@@H](CC(=O)OC(C)(C)C)c1nnc(C)n1-2 in the same assay as above.
Summary of the method: as §1
CLPB isoform 2 (UniProt Q9H078) showed a log2 fold change of 0.094. Work on CMSS1 (UniProt Q9BQ75) yielded a log2 fold change of -0.023. CTPS2 (UniProt Q9NRF8) showed a log2 fold change of 0.004. In the case of COG2 (UniProt Q14746), the log2 fold change was 0.001. In the case of COTL1 (UniProt Q14019), the log2 fold change was 0.031. Target CNOT2 (UniProt Q9NZN8) has a log2 fold change of -0.004. In the case of COG5 isoform 2 (UniProt Q9UP83), the log2 fold change was -0.003. DLG3 isoform 2 (UniProt Q92796) was tested, and the log2 fold change was 0.019. COG3 (UniProt Q96JB2) gave a log2 fold change of 0.033. For DHRS3 (UniProt O75911), the log2 fold change was 0.018. Target DENND6A (UniProt Q8IWF6) has a log2 fold change of 0.039. Target DHCR7 (UniProt Q9UBM7) has a log2 fold change of -0.045. CKAP5 (UniProt Q14008) was tested, and the log2 fold change was 0.014. With DFFB (UniProt O76075) the log2 fold change was -0.032. CNOT4 isoform 9 (UniProt O95628) gave a log2 fold change of -0.066. DOCK8 (UniProt Q8NF50) was tested, and the log2 fold change was 0.005. In the case of CIB1 (UniProt Q99828), the log2 fold change was 0.023. DAZAP1 (UniProt Q96EP5) gave a log2 fold change of 0.088. Target CSPP1 (UniProt Q1MSJ5) has a log2 fold change of -0.008. DENND1B (UniProt Q6P3S1) showed a log2 fold change of -0.182. With DGCR8 (UniProt Q8WYQ5) the log2 fold change was 0.029. CKM (UniProt P06732) gave a log2 fold change of -0.169. CSNK2B (UniProt P67870) was tested, and the log2 fold change was 0.03. CTNNBL1 (UniProt Q8WYA6) was tested, and the log2 fold change was -0.087. In the case of CSTF2 (UniProt P33240), the log2 fold change was -0.032. Target CHEK1 (UniProt O14757) has a log2 fold change of -0.04. Work on DOCK7 (UniProt Q96N67) yielded a log2 fold change of -0.011. COX20 isoform 2 (UniProt Q5RI15) gave a log2 fold change of 0.001. For CYP51A1 (UniProt Q16850), the log2 fold change was -0.028. For CNOT6L (UniProt Q96LI5), the log2 fold change was -0.049. For CXorf38 (UniProt Q8TB03), the log2 fold change was -0.004. Work on CSNK1E (UniProt P49674) yielded a log2 fold change of 0.031. COG7 (UniProt P83436) gave a log2 fold change of -0.034.

These targets were tested with c1ccc([C@@H]2C[C@H]2NC2CCNCC2)cc1 in the same assay as above.
Summary of the method: as §1
With CLPB isoform 2 (UniProt Q9H078) the log2 fold change was 0.079. Target CMSS1 (UniProt Q9BQ75) has a log2 fold change of 0.106. In the case of CTPS2 (UniProt Q9NRF8), the log2 fold change was 0. COG2 (UniProt Q14746) gave a log2 fold change of 0.009. With COTL1 (UniProt Q14019) the log2 fold change was 0.064. For CNOT2 (UniProt Q9NZN8), the log2 fold change was 0.008. COG5 isoform 2 (UniProt Q9UP83) gave a log2 fold change of 0.033. For DLG3 isoform 2 (UniProt Q92796), the log2 fold change was 0.048. Work on COG3 (UniProt Q96JB2) yielded a log2 fold change of 0.019. In the case of DHRS3 (UniProt O75911), the log2 fold change was -0.004. Target DENND6A (UniProt Q8IWF6) has a log2 fold change of 0.023. With DHCR7 (UniProt Q9UBM7) the log2 fold change was 0.091. In the case of CKAP5 (UniProt Q14008), the log2 fold change was 0.048. For DFFB (UniProt O76075), the log2 fold change was 0.081. With CNOT4 isoform 9 (UniProt O95628) the log2 fold change was -0.551. In the case of DOCK8 (UniProt Q8NF50), the log2 fold change was 0.05. With CIB1 (UniProt Q99828) the log2 fold change was 0.03. DAZAP1 (UniProt Q96EP5) showed a log2 fold change of -0.086. With CSPP1 (UniProt Q1MSJ5) the log2 fold change was -0.028. With DENND1B (UniProt Q6P3S1) the log2 fold change was 0.014. DGCR8 (UniProt Q8WYQ5) was tested, and the log2 fold change was 0.017. CKM (UniProt P06732) was tested, and the log2 fold change was 0. CSNK2B (UniProt P67870) gave a log2 fold change of -0.016. CLASP2 (UniProt O75122) showed a log2 fold change of 0.002. With CTNNBL1 (UniProt Q8WYA6) the log2 fold change was 0.073. CSTF2 (UniProt P33240) was tested, and the log2 fold change was 0.01. Target CHEK1 (UniProt O14757) has a log2 fold change of 0. In the case of DOCK7 (UniProt Q96N67), the log2 fold change was 0.012. COX20 isoform 2 (UniProt Q5RI15) was tested, and the log2 fold change was 0.23. CYP51A1 (UniProt Q16850) showed a log2 fold change of -0.007. In the case of CNOT6L (UniProt Q96LI5), the log2 fold change was -0.164. CXorf38 (UniProt Q8TB03) showed a log2 fold change of 0.031. With CSNK1E (UniProt P49674) the log2 fold change was -0.005. For COG7 (UniProt P83436), the log2 fold change was 0.012.
